Tests used:
Assay in all cases: log2 ratio of Biotin-Ahx-Ub-VS probe labelling (fragment/DMSO); higher = less target engagement (more negative = stronger competition), active = hit call of the paper (q ≤ 0.05, log2 ratio ≤ -1)
Conditions in all cases: compound concentration: 200 uM; treatment time: 3 h
[1] = molecular target: USP34 (UniProt Q70CQ2)
How it was run: (§1)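 Triplicate samples of HEK293T lysate, 495 µg each, received fragment at 200 µM or vehicle for 3 h, followed by Biotin-Ahx-Ub-VS (0.5 µM final) for 1 h. After NeutrAvidin enrichment of labelled DUBs and LysC/trypsin digestion, peptides were run by diaPASEF LC-MS/MS. The values are average log2 fragment/vehicle ratios from global-median-normalised Spectronaut label-free quantities, tested by unpaired t-test on proteins having ≥2 unique peptides.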

[2] = molecular target: T1, USP36 (UniProt Q9P275)
T1 sequence (whole entry): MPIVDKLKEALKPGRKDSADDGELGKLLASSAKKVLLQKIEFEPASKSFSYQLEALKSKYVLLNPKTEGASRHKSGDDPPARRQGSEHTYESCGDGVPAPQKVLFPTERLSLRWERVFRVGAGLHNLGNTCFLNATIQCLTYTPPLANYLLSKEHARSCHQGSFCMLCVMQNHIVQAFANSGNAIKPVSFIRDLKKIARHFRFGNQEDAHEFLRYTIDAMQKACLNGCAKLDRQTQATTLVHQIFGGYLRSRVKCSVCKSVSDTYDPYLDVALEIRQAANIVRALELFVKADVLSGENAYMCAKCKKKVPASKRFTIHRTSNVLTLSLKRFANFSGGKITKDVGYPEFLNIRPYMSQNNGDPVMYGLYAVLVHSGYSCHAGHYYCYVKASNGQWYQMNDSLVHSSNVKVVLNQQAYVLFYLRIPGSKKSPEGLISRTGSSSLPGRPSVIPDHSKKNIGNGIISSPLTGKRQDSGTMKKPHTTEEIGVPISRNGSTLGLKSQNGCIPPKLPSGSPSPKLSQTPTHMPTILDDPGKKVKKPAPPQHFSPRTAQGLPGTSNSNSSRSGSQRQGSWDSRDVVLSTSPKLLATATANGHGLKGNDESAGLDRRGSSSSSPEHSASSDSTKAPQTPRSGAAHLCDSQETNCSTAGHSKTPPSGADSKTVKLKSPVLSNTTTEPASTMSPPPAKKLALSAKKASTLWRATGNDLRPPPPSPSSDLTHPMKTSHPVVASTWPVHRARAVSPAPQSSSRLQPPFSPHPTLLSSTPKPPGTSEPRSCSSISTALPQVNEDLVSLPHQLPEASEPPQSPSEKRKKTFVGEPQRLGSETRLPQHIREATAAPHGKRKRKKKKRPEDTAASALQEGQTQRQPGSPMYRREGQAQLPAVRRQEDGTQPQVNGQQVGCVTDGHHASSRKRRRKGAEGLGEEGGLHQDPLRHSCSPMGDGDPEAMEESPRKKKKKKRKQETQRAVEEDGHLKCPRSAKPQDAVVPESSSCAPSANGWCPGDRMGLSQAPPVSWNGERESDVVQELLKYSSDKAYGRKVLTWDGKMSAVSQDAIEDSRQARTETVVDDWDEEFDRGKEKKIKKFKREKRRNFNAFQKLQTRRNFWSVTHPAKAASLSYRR
How it was run: as §1

[3] = molecular target: T2, USP38 (UniProt Q8NB14)
T2 sequence (whole entry): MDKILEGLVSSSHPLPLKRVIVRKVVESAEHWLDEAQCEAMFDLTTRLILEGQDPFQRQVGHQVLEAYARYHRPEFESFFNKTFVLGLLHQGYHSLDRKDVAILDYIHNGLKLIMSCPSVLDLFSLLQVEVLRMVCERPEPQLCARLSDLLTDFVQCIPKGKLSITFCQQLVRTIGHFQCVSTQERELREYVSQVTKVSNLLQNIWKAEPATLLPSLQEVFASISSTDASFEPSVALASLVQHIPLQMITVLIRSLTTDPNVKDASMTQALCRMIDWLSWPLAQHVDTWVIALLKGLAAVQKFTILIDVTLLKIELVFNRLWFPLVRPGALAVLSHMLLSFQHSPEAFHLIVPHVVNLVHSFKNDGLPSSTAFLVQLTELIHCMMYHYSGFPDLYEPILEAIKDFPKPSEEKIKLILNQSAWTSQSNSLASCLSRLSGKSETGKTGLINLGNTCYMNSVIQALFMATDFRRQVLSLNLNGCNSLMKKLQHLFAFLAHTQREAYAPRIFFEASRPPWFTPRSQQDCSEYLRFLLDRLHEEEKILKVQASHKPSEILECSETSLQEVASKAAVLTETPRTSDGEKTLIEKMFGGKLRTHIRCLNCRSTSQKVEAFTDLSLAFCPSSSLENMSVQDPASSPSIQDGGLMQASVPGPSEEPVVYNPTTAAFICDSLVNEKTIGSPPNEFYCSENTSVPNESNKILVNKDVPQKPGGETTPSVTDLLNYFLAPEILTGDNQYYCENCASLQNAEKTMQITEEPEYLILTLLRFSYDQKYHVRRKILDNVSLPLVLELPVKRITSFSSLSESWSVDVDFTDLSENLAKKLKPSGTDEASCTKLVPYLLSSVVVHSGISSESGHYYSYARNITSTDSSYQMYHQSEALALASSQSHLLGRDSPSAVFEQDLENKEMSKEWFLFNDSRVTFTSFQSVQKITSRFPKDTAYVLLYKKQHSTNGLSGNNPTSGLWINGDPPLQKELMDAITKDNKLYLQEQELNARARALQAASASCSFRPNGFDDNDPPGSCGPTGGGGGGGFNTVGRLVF
How it was run: as §1

[4] = molecular target: T3, USP39 (UniProt Q53GS9)
T3 sequence (whole entry): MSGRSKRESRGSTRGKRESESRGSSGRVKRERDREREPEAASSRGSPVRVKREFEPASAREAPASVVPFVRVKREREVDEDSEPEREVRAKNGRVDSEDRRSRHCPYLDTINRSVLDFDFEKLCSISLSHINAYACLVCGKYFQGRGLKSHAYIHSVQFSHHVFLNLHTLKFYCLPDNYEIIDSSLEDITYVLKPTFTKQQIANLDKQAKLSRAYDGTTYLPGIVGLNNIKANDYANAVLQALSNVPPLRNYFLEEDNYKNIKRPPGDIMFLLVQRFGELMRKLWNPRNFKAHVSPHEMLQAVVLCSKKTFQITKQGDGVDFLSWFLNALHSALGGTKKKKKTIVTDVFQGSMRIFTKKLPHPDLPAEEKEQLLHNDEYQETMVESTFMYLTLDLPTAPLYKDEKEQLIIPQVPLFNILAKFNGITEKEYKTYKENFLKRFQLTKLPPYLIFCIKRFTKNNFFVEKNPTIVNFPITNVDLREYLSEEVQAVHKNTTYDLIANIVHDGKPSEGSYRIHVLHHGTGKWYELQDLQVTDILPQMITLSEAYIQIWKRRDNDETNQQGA
How it was run: as §1

[5] = molecular target: T4, USP4 (UniProt Q13107)
T4 sequence (whole entry): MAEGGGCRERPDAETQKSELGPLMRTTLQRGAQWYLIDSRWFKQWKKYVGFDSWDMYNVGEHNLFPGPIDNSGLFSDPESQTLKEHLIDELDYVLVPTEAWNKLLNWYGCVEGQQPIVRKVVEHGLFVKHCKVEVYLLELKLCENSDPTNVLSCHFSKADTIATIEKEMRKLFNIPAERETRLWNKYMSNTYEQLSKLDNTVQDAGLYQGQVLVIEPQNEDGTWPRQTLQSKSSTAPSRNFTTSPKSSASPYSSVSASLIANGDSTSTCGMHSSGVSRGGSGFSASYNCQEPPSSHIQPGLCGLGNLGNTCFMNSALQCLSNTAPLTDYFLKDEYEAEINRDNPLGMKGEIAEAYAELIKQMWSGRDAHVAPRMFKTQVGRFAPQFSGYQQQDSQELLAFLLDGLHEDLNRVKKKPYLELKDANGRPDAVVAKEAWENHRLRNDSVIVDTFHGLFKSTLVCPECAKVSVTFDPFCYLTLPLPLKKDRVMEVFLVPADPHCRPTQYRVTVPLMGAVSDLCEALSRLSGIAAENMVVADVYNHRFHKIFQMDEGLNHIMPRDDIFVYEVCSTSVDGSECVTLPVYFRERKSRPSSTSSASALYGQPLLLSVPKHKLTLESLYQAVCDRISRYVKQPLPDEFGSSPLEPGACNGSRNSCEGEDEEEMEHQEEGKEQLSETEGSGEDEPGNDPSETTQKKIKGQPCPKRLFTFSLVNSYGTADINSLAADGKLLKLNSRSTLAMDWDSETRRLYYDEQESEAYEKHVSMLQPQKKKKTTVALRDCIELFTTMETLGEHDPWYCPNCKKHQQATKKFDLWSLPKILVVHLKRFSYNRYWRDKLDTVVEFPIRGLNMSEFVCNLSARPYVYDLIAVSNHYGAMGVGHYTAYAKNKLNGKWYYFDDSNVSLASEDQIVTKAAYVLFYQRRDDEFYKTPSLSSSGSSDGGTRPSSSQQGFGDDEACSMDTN
How it was run: as §1

Measured: log2 ratio of Biotin-Ahx-Ub-VS probe labelling

USP34, sequence (Q70CQ2 whole entry, the tested form may be a part): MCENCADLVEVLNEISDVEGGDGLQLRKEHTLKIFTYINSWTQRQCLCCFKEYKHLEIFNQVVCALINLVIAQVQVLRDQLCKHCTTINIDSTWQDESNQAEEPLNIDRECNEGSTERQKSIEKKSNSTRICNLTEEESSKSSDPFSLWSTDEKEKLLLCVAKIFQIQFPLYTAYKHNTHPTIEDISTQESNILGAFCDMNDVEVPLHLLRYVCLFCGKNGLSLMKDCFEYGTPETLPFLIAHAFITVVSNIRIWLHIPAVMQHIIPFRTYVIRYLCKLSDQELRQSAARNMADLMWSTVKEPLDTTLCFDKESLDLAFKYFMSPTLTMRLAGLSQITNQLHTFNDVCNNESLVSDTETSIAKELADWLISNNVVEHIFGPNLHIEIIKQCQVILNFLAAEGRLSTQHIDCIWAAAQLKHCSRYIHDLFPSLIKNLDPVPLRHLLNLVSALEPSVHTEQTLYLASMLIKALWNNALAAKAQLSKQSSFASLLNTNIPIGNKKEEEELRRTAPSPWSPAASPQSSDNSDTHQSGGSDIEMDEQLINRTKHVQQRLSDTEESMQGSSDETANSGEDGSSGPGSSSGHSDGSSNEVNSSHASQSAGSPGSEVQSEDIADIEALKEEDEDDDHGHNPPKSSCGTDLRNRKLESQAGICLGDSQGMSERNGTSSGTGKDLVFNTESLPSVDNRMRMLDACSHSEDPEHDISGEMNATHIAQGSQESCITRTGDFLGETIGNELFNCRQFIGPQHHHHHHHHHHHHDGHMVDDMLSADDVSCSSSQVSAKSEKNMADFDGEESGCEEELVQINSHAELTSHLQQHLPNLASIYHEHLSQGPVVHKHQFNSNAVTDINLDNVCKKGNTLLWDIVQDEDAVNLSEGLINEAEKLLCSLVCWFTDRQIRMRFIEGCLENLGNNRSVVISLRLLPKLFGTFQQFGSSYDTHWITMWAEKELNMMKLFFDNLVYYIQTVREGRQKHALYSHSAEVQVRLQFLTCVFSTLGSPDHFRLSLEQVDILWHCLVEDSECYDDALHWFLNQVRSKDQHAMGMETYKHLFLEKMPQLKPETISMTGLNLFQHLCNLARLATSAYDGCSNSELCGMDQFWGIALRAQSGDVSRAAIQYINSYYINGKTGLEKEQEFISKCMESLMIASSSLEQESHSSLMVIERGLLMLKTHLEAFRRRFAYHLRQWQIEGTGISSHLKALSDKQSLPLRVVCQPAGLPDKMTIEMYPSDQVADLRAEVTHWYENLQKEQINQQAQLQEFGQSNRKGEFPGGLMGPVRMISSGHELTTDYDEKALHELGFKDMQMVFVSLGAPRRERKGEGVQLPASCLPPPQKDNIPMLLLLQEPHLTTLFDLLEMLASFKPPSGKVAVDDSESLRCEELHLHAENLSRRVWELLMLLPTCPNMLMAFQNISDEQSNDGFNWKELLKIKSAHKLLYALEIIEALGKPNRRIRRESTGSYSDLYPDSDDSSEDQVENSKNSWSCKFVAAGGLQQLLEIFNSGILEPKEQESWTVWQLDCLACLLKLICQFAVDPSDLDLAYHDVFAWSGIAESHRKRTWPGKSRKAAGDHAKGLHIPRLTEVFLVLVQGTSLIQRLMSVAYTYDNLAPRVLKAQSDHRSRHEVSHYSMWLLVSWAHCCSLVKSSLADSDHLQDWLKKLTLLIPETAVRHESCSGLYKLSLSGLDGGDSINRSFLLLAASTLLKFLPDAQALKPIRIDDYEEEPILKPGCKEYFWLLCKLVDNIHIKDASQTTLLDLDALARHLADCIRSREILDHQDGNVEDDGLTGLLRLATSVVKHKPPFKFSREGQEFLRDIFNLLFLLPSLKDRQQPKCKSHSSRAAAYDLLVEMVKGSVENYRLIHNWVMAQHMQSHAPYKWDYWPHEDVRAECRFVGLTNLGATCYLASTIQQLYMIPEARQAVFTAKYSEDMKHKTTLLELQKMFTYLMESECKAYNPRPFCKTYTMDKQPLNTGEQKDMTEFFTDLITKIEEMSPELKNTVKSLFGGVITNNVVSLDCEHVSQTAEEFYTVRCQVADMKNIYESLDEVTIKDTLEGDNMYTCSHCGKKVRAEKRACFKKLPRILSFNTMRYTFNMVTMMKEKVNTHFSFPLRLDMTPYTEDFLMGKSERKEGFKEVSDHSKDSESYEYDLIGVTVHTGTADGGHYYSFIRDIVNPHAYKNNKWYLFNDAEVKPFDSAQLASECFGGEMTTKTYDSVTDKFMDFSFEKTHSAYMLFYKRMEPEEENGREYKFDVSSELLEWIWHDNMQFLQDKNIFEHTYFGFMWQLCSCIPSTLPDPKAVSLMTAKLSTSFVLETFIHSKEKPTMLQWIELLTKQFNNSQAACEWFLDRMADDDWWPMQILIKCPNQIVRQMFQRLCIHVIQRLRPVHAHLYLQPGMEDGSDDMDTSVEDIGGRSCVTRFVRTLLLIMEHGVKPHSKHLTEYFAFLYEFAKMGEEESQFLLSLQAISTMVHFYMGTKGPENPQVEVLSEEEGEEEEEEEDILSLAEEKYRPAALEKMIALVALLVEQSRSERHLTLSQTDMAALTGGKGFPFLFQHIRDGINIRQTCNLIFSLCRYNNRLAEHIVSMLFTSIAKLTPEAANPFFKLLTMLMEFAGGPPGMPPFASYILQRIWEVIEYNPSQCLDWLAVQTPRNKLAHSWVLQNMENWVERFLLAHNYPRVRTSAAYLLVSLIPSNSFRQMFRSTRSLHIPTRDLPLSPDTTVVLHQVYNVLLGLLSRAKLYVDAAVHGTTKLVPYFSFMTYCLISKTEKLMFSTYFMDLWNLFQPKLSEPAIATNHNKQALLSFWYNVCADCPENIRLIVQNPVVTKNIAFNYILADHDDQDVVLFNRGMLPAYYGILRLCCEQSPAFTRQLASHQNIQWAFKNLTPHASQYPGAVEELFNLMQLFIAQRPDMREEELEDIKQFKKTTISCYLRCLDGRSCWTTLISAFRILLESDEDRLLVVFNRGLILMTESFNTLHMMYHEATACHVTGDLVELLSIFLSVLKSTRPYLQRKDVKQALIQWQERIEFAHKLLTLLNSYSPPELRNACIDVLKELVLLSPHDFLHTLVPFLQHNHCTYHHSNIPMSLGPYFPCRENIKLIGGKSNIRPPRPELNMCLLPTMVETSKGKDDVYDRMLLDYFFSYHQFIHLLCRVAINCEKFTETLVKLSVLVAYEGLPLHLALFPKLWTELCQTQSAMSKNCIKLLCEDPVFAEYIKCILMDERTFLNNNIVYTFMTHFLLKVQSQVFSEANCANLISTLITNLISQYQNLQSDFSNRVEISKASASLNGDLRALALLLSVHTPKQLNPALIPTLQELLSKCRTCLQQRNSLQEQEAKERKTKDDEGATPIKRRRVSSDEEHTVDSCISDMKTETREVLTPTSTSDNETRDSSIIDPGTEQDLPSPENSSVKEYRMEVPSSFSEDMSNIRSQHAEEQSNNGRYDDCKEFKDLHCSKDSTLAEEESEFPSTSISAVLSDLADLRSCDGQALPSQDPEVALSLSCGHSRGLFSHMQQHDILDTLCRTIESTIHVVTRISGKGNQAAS

COc1cccc(CN(C)C(=O)CCl)c1
inactive: [1] 0.0183 | [2] -0.187 | [3] 0.0437 | [4] 0.0189 | [5] -0.4

— the supplement of paper PMC11732987, “Enantioselective OTUD7B fragment discovery through chemoproteomics screening and high-throughput optimisation” (Communications Chemistry, 2025)
